The list shows a part of the results. A number with no mark means an inactive call. How the calls were made is not given here.
Molecular target: Adenosylmethionine-8-amino-7-oxononanoate aminotransferase (Mycobacterium tuberculosis (strain ATCC 25618 / H37Rv)) (UniProt P9WQ81)
Assay: Mtb BioA enzyme inhibitors, dose response, biochemical, plate reader, cherry-pick samples, set 03 (AID 651679);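 further: top concentration of the dilution series was 10 µM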
Conditions: purified BioA enzyme

Sequence of Adenosylmethionine-8-amino-7-oxononanoate aminotransferase (Mycobacterium tuberculosis (strain ATCC 25618 / H37Rv)) (P9WQ81 whole entry, looked up): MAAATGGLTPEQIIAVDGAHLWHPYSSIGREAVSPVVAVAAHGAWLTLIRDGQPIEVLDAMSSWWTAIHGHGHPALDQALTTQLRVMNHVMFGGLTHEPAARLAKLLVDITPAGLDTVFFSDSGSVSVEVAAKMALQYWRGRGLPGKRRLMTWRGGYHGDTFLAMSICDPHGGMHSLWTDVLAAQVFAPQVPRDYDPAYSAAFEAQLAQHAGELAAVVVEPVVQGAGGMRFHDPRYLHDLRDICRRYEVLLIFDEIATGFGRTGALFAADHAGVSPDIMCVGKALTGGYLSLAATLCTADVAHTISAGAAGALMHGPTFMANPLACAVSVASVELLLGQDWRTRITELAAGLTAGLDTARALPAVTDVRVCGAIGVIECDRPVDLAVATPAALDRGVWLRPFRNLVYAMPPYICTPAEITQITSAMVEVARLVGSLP

Structure (SMILES)	max activity
O=C(CSc1n[nH]c(-c2cccnc2)n1)Nc1ccnc2ccccc12	-8.45%
CCCOc1ccc2c3c(c(=O)oc2c1OCCC)CCC3	12.3% [at 1.2 µM]
CC(=O)CSc1nnc(CSc2ncccn2)n1C1CCCCC1	4.14%
COCCNC(=O)C[C@H]1CC[C@@H]2[C@H](COc3ccc(NC(=O)Nc4cccc(F)c4)cc3C(=O)N2C)O1	9.1%
CC1(C)CC(=O)C=C(c2ccc3ncccc3c2)C1	-6.7%
CC(=O)c1ccc(N2CCN(C(=O)c3ccc4nc[nH]c4c3)CC2)cc1	5.95% [at 10 µM]
CS(=O)(=O)N1[C@H](C(=O)NCc2ccncc2)[C@@H](CO)[C@@H]2Cn3c(ccc(C4=CCCCC4)c3=O)[C@@H]21	4.42%
Cc1nc2nc(SCC(=O)NCc3ccco3)nn2c(C)c1Cc1ccccc1	-11.9% [at 0.16 µM]
CC(=O)O[C@]1(C(C)=O)CC[C@H]2[C@@H]3C=C(C)C4=CC(=O)CC[C@]4(C)[C@H]3CC[C@@]21C	-6.47% [at 0.6 µM]
Cc1nc(=O)c(-c2ccccc2)c(C)n1-c1ccc(Br)cc1	-5.48% [at 0.08 µM]
Cc1c(OC(C)C(=O)NCC2CCC(C(=O)O)CC2)ccc2c1oc(=O)c1ccccc12 (stereo not given)	-6.87% [at 0.3 µM]
O=c1[nH]c(N2CCN(Cc3ccc4c(c3)OCO4)CC2)nc2c1CCCC2	-3.93% [at 5 µM]
COc1cc(-c2n[nH]c(=S)n2Cc2ccccc2)cc(OC)c1OC	-6.94% [at 0.6 µM]
Cc1c2cnn(CC(=O)NCc3ccccn3)c(=O)c2c(C)n1Cc1ccc(Cl)cc1	-3.46% [at 10 µM]
Cn1c(=O)c2c(nc(OCc3cccnc3)n2Cc2ccccc2)n(C)c1=O	-7.11% [at 0.3 µM]
O=C(c1ccncc1)N1CC[C@@H]2[C@H]1c1cc(Br)ccc1N[C@@H]2CO	-4.43%
C=C(C)CSc1nc(N)c2c3c(sc2n1)CCC3	-5.78%
CCC(CO)Oc1cc(NC(=O)c2cccc(F)c2)c2ncn(C(C)C)c2c1 (stereo not given)	-8.92%
C=CCn1c(SCc2c(C(=O)OC)sc(N)c2C(=O)OC)nnc1-c1ccc(Cl)cc1	-8.75%
Cc1ccc(Cc2c(C)nc3nc(SCC(=O)NCCN4CCOCC4)nn3c2C)cc1	-9.07%
